Test results from PubChem BioAssay (NCI).
Compounds without any hit were thinned out: in the full panel of roughly 83,000, 20% have a hit.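 Step 1: grow cells in 96-well plates. Step 2: add test compound at a single concentration. Step 3: incubate 48 h. Step 4: record percent growth.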 Values without a mark were called inactive. The source made the active and inactive calls. Rule for the calls: active = growth percent below 10; inactive = the rest.

How the values were obtained:
Assay in all cases: NCI-60 one-dose screen, 48 h (100 = growth as untreated, 0 = no growth, -100 = all killed)
Conditions in all cases: 10 µM unless noted
[1] = tested on: NCI/ADR-RES ovarian
[2] = tested on: T-47D breast
[3] = tested on: BT-549 breast
[4] = tested on: MDA-MB-435 melanoma
[5] = tested on: SW-620 colon
[6] = tested on: MCF7 breast
[7] = tested on: HCT-116 colon
[8] = tested on: HCC-2998 colon
[9] = tested on: KM12 colon

C/C(=C\c1ccn(-c2ccccc2N)n1)[C@@H]1C[C@@H]2O[C@]2(C)CCC[C@H](C)[C@H](O)[C@@H](C)C(=O)C(C)(C)[C@@H](O)CC(=O)O1
growth [1]: -4.02% (active)
growth [2]: 36.4%
growth [3]: 15%
growth [4]: -46.6% (active)
growth [5]: 38.3%
growth [6]: 18.6%
growth [7]: 12.1%
growth [8]: 3.48% (active)
growth [9]: 14.6%

COC(=O)[C@@H](C)C[C@H](Cc1ccccc1)NC(=O)c1cccc([C@@H](C[C@H](C(C)C)N(C)C(=O)[C@@H](NC(=O)[C@H]2CCCCN2C)C(C)C)OC(C)=O)n1
growth [1]: 14.6%
growth [2]: 47.1%
growth [3]: -12.5% (active)
growth [4]: -32.2% (active)
growth [5]: 22%
growth [6]: 21.3%
growth [7]: 2.54% (active)
growth [8]: 2.68% (active)
growth [9]: 7.8% (active)

COc1cc(/C=C/[N+](=O)[O-])cc(OC)c1
growth [1]: 11.3%
growth [2]: -1.67% (active)
growth [3]: -49.7% (active)
growth [4]: -46.4% (active)
growth [5]: -10.5% (active)
growth [6]: -59.1% (active)
growth [7]: -68.3% (active)
growth [8]: -79.7% (active)
growth [9]: -23.7% (active)

CN1C(=O)N[C@H]2[C@@H]3NC(=O)c4ccc(Br)n4[C@@H]3C[C@]21O
growth [1]: 48.6%
growth [2]: -10.6% (active)
growth [3]: -47.8% (active)
growth [4]: -30.6% (active)
growth [5]: -4.51% (active)
growth [6]: -4.96% (active)
growth [7]: -17.1% (active)
growth [8]: -24.1% (active)
growth [9]: -12.8% (active)

CC[S][Hg][Cl]
growth [1]: 106%
growth [2]: 122%
growth [3]: 111%
growth [4]: 98.7%
growth [5]: 106%
growth [6]: 93.3%
growth [7]: 106%
growth [8]: 111%
growth [9]: 107%

ClCCN(CCCl)c1nc(Cl)c(C2CC(c3ccccc3)=NN2c2cc(Cl)cc(Cl)c2)s1 (stereo unspecified)
growth [1]: 103%
growth [2]: 97.8%
growth [3]: 107%
growth [4]: 109%
growth [5]: 98.5%
growth [6]: 97.5%
growth [7]: 98.1%
growth [8]: 105%
growth [9]: 100%

CSc1nc(Cl)cc(N2CC2)n1
growth [1]: 119%
growth [2]: 108%
growth [3]: 111%
growth [4]: 116%
growth [5]: 105%
growth [6]: 105%
growth [7]: 105%
growth [8]: 138%
growth [9]: 111%

Cc1cc(N(CCCl)CCCl)ccc1C=Nc1ccc(-c2csc(Cc3ccccc3)n2)cc1
growth [1]: 61.6%
growth [2]: 45.3%
growth [3]: 69%
growth [4]: 78.3%
growth [5]: 83.2%
growth [6]: 44.5%
growth [7]: 77%
growth [8]: 71.7%
growth [9]: 89.8%

COc1ccc(Nc2ccnc3cc(Cl)ccc23)cc1CN(CCCl)CCCl
growth [1]: -40.4% (active)
growth [2]: -7.47% (active)
growth [3]: -50.6% (active)
growth [4]: -88.3% (active)
growth [5]: -28.6% (active)
growth [6]: -10.7% (active)
growth [7]: -79.8% (active)
growth [8]: -79.5% (active)
growth [9]: -62.6% (active)

CNC(=O)Oc1cccc(C(F)(F)F)c1
growth [1]: 109%
growth [2]: 98.9%
growth [3]: 108%
growth [4]: 126%
growth [5]: 104%
growth [6]: 109%
growth [7]: 107%
growth [8]: 113%
growth [9]: 110%

COC(=O)CC12CC(NC(=O)c3csc([C@@H](C[C@H](C(C)C)N(C)C(=O)[C@@H](NC(=O)[C@H]4CCCCN4C)C(C)C)OC(C)=O)n3)(C1)C2
growth [1]: -24.1% (active)
growth [2]: 64.4%
growth [3]: -19.8% (active)
growth [4]: -39.8% (active)
growth [5]: 29%
growth [6]: 20.4%
growth [7]: 9.61% (active)
growth [8]: 10.5%
growth [9]: 11.1%

O=C1C2C(C(=O)[N]1[Hg][c]1ccccc1)C1(Cl)C(Cl)=C(Cl)C2(Cl)C1(Cl)Cl (stereo unspecified)
growth [1]: 40.6%
growth [2]: -36.9% (active)
growth [3]: -89% (active)
growth [4]: -78% (active)
growth [5]: -78.4% (active)
growth [6]: -55.3% (active)
growth [7]: -77.7% (active)
growth [8]: 11.7%
growth [9]: 74.6%

CCOC(=O)[C@@H](C)C[C@H](Cc1ccccc1)NC(=O)c1csc([C@@H](C[C@H](C(C)C)N(C)C(=O)[C@@H](NC(=O)[C@H]2CCCCN2C)C(C)(C)C)OC(C)=O)n1
growth [1]: 6.69% (active)
growth [2]: 62.7%
growth [3]: -27.2% (active)
growth [4]: -66.4% (active)
growth [5]: 26.2%
growth [6]: 13.8%
growth [7]: 2.35% (active)
growth [8]: -2.49% (active)
growth [9]: 3.85% (active)

C[N+]12CN3CN(CN(C3)C1)C2
growth [1]: 97.9%
growth [2]: 93%
growth [3]: 113%
growth [4]: 101%
growth [5]: 96.7%
growth [6]: 97.3%
growth [7]: 92.8%
growth [8]: 99.3%
growth [9]: 111%

O=C1NC(=O)C(=Cc2cn(CCCCCCn3c4ccccc4c(=O)c4ccccc43)c3ccccc23)C(=O)N1
growth [1]: 83.9%
growth [2]: 60.6%
growth [3]: 94.3%
growth [4]: 102%
growth [5]: 93.8%
growth [6]: 71.6%
growth [7]: 70.2%
growth [8]: 96.8%
growth [9]: 95.8%

Nc1c(F)cc(-c2nc3cc(F)ccc3[se]2)cc1Br
growth [1]: 89.8%
growth [2]: -9.56% (active)
growth [3]: 43%
growth [4]: 94.2%
growth [5]: 84.4%
growth [6]: 2.12% (active)
growth [7]: 15.5%
growth [8]: -35.1% (active)
growth [9]: 38.8%

CN1C(=O)C(=Cc2cn(Cc3ccccc3)c3ccccc23)C(=O)N(C)C1=O
growth [1]: 89%
growth [2]: 42.8%
growth [3]: 88.9%
growth [4]: 102%
growth [5]: 79.7%
growth [6]: 64%
growth [7]: 71%
growth [8]: 81.8%
growth [9]: 102%

CC(=O)Nc1nc2c(s1)CC[C@@]1(C)C2=CC[C@H]2[C@@H]3CC[C@H](O)[C@@]3(C)CC[C@@H]21
growth [1]: 45.5%
growth [2]: 82%
growth [3]: 42.6%
growth [4]: 5.93% (active)
growth [5]: 44.8%
growth [6]: 24.6%
growth [7]: 30.3%
growth [8]: 96%
growth [9]: 49.4%

C[S+]1C=Cc2ccccc2C1c1ccc(Cl)cc1 (stereo unspecified)
growth [1]: 101%
growth [2]: 89.9%
growth [3]: 85.6%
growth [4]: 75%
growth [5]: 112%
growth [6]: 84.5%
growth [7]: 81.6%
growth [8]: 103%
growth [9]: 1.91% (active)

COc1cc([C@@H]2c3cc4c(cc3[C@H](OC(C)=O)[C@H]3COC(=O)[C@@H]23)OCO4)cc(OC)c1OC
growth [1]: -43% (active)
growth [2]: 99.2%
growth [3]: 8.82% (active)
growth [4]: -24.4% (active)
growth [5]: 26.8%
growth [6]: 13.5%
growth [7]: -14.2% (active)
growth [8]: -21% (active)
growth [9]: -37.1% (active)

CC(=O)ONc1ccc([N+](=O)[O-])c(C(F)(F)F)c1
growth [1]: 101%
growth [2]: 77.1%
growth [3]: 92.9%
growth [4]: 105%
growth [5]: 102%
growth [6]: 93.6%
growth [7]: 100%
growth [8]: 108%
growth [9]: 101%

Cc1c(C)c([N+](=O)[O-])c(C)c(C)c1[N+](=O)[O-]
growth [1]: 107%
growth [2]: 101%
growth [3]: 106%
growth [4]: 91.9%
growth [5]: 112%
growth [6]: 107%
growth [7]: 115%
growth [8]: 104%
growth [9]: 110%

[Cl][Hg][c]1cc(Br)cc(Br)c1
growth [1]: 81.1%
growth [2]: 27.5%
growth [3]: 48%
growth [4]: 58.2%
growth [5]: 29%
growth [6]: 15.1%
growth [7]: 64%
growth [8]: 85.4%
growth [9]: 70.4%

CNCc1cccnc1
growth [1]: 104%
growth [2]: 98.4%
growth [3]: 124%
growth [4]: 95.9%
growth [5]: 107%
growth [6]: 105%
growth [7]: 107%
growth [8]: 96.6%
growth [9]: 104%

Clc1cccc(NCOOC2(OOCNc3cccc(Cl)c3)CCCCCC2)c1
growth [1]: 61.8%
growth [2]: 89%
growth [3]: 101%
growth [4]: 105%
growth [5]: 107%
growth [6]: 87.2%
growth [7]: 90.6%
growth [8]: 107%
growth [9]: 87.9%

COc1ccc(/C=C\c2cc(OC)c(OC)c(OC)c2)cc1OCC(=O)Nc1nc2ccc(F)cc2s1
growth [1]: 20.2%
growth [2]: 38.3%
growth [3]: 53.7%
growth [4]: 15.5%
growth [5]: 42.4%
growth [6]: 17.1%
growth [7]: 17.5%
growth [8]: 72%
growth [9]: 42.1%

CN1CC(CNC(=O)OCc2ccccc2)CC2c3cccc4c3c(cn4C)CC21 (stereo unspecified)
growth [1]: 44.2%
growth [2]: 31.6%
growth [3]: 50%
growth [4]: 3% (active)
growth [5]: 35.9%
growth [6]: -55.3% (active)
growth [7]: 31.7%
growth [8]: -66.9% (active)
growth [9]: 38.1%

O=C1C(N2CC2)=C(N2CC2)C(=O)C(N2CC2)=C1N1CC1
growth [1]: -27.7% (active)
growth [2]: 30.5%
growth [3]: -34.2% (active)
growth [4]: -74.7% (active)
growth [5]: 0.521% (active)
growth [6]: -46.1% (active)
growth [7]: -79.2% (active)
growth [8]: -94.9% (active)
growth [9]: -58.6% (active)

COc1cccc2c1c(C(=O)C(=O)Nc1ccn[nH]1)cn2Cc1ccc(F)cc1
growth [1]: 109%
growth [2]: 104%
growth [3]: 114%
growth [4]: 121%
growth [5]: 102%
growth [6]: 92.3%
growth [7]: 103%
growth [8]: 39.6%
growth [9]: 105%
